# Results from PubChem BioAssay (NCI).
# This is part of a sample that, as a whole, favours compounds with a hit. Of some 79,000 tested, about 15% had one in any assay. Values without a mark were called inactive. Active and inactive are the calls of the source. Cut-off read from the data, not from the text of the source: active = growth inhibition above about 70%; inactive = the rest.
# Tests used:
# [1] = NCI Yeast Anticancer Drug Screen. Data for the rad52 strain (AID 147);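 note: 0% = growth of vehicle-treated control cultures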; details: S. cerevisiae rad52 mutant growth inhibition, stronger effect = higher value
# How it was run: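 Screen used a yeast mutant impaired in DNA repair. After compound exposure, growth was measured. Values reflect inhibition compared with vehicle-treated cells.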
# [2] = NCI Yeast Anticancer Drug Screen. Data for the rad50EPP+ strain (AID 151);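 note: 0% = growth of vehicle-treated control cultures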; details: S. cerevisiae rad50 mutant strain, stronger effect = higher value
# How it was run: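 Exposing the rad50EPP+ strain to each compound, growth was compared with vehicle-only cultures to give inhibition.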
# [3] = NCI Yeast Anticancer Drug Screen. Data for the mgt1 strain (AID 153); details: S. cerevisiae mgt1 mutant growth inhibition, stronger effect = higher value
# How it was run: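 Genetically defined yeast (mgt1) treated with compound; inhibition of growth expressed against vehicle-treated controls.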
# [4] = NCI Yeast Anticancer Drug Screen. Data for the rad50 strain (AID 155);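 note: 0% = growth of vehicle-only cultures of the same strain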; details: S. cerevisiae rad50 strain growth inhibition, stronger effect = higher value
# How it was run: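 Readout: growth inhibition relative to vehicle-treated cultures. Compound exposure was carried out in a genetically defined yeast strain deficient in DNA damage repair.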
# [5] = NCI Yeast Anticancer Drug Screen. Data for the mec2-1 strain (AID 157); details: S. cerevisiae mec2-1 strain, stronger effect = higher value
# How it was run: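 Readout is yeast growth inhibition, normalised to vehicle-treated controls, in the mec2-1 strain exposed to compound.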
# [6] = NCI Yeast Anticancer Drug Screen. Data for the rad14 strain (AID 159);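 note: 0% = growth of vehicle-treated control cultures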; details: S. cerevisiae rad14 strain growth inhibition, stronger effect = higher value
# How it was run: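 Growth inhibition vs vehicle controls; genetically altered yeast strain (DNA damage repair defect) treated with test compounds.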
# [7] = NCI Yeast Anticancer Drug Screen. Data for the sgs1 mgt1 strain (AID 161);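 note: 0% = growth of cultures given vehicle only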; details: S. cerevisiae sgs1 mgt1 strain, stronger effect = higher value
# How it was run: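 This yeast growth screen uses a strain with defined DNA-repair lesions; compound-treated growth is compared with vehicle-treated growth.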
# [8] = NCI Yeast Anticancer Drug Screen. Data for the CLN2oe strain (AID 163);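 note: 0% = growth of vehicle-only control cultures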; details: S. cerevisiae CLN2oe strain, stronger effect = higher value
# How it was run: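 Values reflect how much compound exposure reduced yeast growth, referenced to vehicle-exposed cells. Assay organism is a strain with a defined genetic change affecting cell-cycle control.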
# [9] = NCI Yeast Anticancer Drug Screen. Data for the cln2 rad14 strain (AID 165);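 note: 0% = growth equal to vehicle treated cultures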; details: S. cerevisiae cln2 rad14 strain, stronger effect = higher value
# How it was run: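 Relative to vehicle controls, growth inhibition of compound-treated cln2 rad14 yeast was recorded.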
# [10] = NCI Yeast Anticancer Drug Screen. Data for the bub3 strain (AID 167); details: S. cerevisiae bub3 mutant strain, stronger effect = higher value
# How it was run: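 Readout: yeast growth inhibition, expressed relative to vehicle-only wells. The test organism is a mutant strain from a panel with lesions in DNA repair or checkpoint genes.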
# [11] = NCI Yeast Anticancer Drug Screen. Data for the wt2 strain (AID 169);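 note: 0% = growth of vehicle-treated yeast cultures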; details: S. cerevisiae wt2 strain growth inhibition, stronger effect = higher value
# How it was run: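 Values express reduction in yeast growth under compound treatment, referenced to vehicle-treated cells.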
# [12] = NCI Yeast Anticancer Drug Screen. Data for the mlh1 strain (AID 171);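 note: 0% = growth of vehicle-treated control cultures of the same strain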; details: S. cerevisiae mlh1 strain growth inhibition, stronger effect = higher value
# How it was run: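 Steps: expose the defined-mutant yeast strain to compound; expose a parallel culture to vehicle; measure growth; express compound effect as inhibition relative to the vehicle culture.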
# [13] = NCI Yeast Anticancer Drug Screen. Data for the mlh1 rad18 strain (AID 175); details: S. cerevisiae mlh1 rad18 strain growth inhibition, stronger effect = higher value
# How it was run: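 Test agents were incubated with a yeast strain of defined genotype (DNA damage repair defect). Inhibition of growth was derived by comparison with vehicle-exposed cultures.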
# [14] = NCI Yeast Anticancer Drug Screen. Data for the rad18 strain (AID 177); details: S. cerevisiae rad18 mutant growth inhibition, stronger effect = higher value
# How it was run: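 A genetically defined yeast mutant impaired in DNA damage repair was treated with test compounds, then its growth was measured against cultures receiving vehicle alone.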
# [15] = NCI Yeast Anticancer Drug Screen. Data for the wt1 strain (AID 149);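 note: 0% = growth of vehicle-treated wt1 cultures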; details: S. cerevisiae wt1 strain (SPY 50644) growth inhibition, stronger effect = higher value
# How it was run: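 Growth inhibition read against vehicle controls after compound exposure of the wt1 yeast strain.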
# [16] = at 5.0 µM (retest, dose inferred, filed as 0.5)
# [17] = at 50.0 µM (retest, dose inferred, filed as 5.0)
smiles,measurement,setting,value
O=[N+]([O-])C(=C(Sc1ccccc1)Sc1ccccc1)C(Cl)=C(Cl)Cl,growth inhibition,[1]; at 1.2 µM,14%
same,growth inhibition,[1]; at 3.7 µM,30%
same,growth inhibition,[1]; at 11.0 µM,45%
same,growth inhibition,[1]; at 33.0 µM,56%
same,growth inhibition,[1]; at 100.0 µM,59%
same,growth inhibition,[2]; at 1.2 µM,9%
same,growth inhibition,[2]; at 3.7 µM,20%
same,growth inhibition,[2]; at 11.0 µM,36%
same,growth inhibition,[2]; at 33.0 µM,49%
same,growth inhibition,[2]; at 100.0 µM,48%
same,growth inhibition,[3]; at 1.2 µM,2%
same,growth inhibition,[3]; at 3.7 µM,17%
same,growth inhibition,[3]; at 11.0 µM,44%
same,growth inhibition,[3]; at 33.0 µM,59%
same,growth inhibition,[3]; at 100.0 µM,74% (active)
same,growth inhibition,[4]; at 1.2 µM,4%
same,growth inhibition,[4]; at 3.7 µM,8%
same,growth inhibition,[4]; [16],5%
same,growth inhibition,[4]; at 11.0 µM,23%
same,growth inhibition,[4]; at 33.0 µM,46%
same,growth inhibition,[4]; [17],53%
same,growth inhibition,[4]; at 50.0 µM,19.6%
same,growth inhibition,[4]; at 100.0 µM,50%
same,growth inhibition,[5]; at 1.2 µM,12%
same,growth inhibition,[5]; at 3.7 µM,26%
same,growth inhibition,[5]; [16],22%
same,growth inhibition,[5]; at 11.0 µM,37%
same,growth inhibition,[5]; at 33.0 µM,46%
same,growth inhibition,[5]; [17],26%
same,growth inhibition,[5]; at 50.0 µM,46.5%
same,growth inhibition,[5]; at 100.0 µM,46%
same,growth inhibition,[6]; at 1.2 µM,4%
same,growth inhibition,[6]; at 3.7 µM,7%
same,growth inhibition,[6]; at 11.0 µM,19%
same,growth inhibition,[6]; at 33.0 µM,27%
same,growth inhibition,[6]; at 100.0 µM,28%
same,growth inhibition,[7]; [16],2%
same,growth inhibition,[7]; [17],53%
same,growth inhibition,[7]; at 50.0 µM,62.6%
same,growth inhibition,[8]; at 1.2 µM,4%
same,growth inhibition,[8]; at 3.7 µM,16%
same,growth inhibition,[8]; at 11.0 µM,26%
same,growth inhibition,[8]; at 33.0 µM,37%
same,growth inhibition,[8]; at 100.0 µM,32%
same,growth inhibition,[9]; [16],44%
same,growth inhibition,[9]; [17],33%
same,growth inhibition,[9]; at 50.0 µM,32.8%
same,growth inhibition,[10]; at 1.2 µM,6%
same,growth inhibition,[10]; at 3.7 µM,18%
same,growth inhibition,[10]; [16],-1%
same,growth inhibition,[10]; at 11.0 µM,33%
same,growth inhibition,[10]; at 33.0 µM,45%
same,growth inhibition,[10]; [17],59%
same,growth inhibition,[10]; at 50.0 µM,60.2%
same,growth inhibition,[10]; at 100.0 µM,50%
same,growth inhibition,[11]; at 1.2 µM,1%
same,growth inhibition,[11]; at 3.7 µM,15%
same,growth inhibition,[11]; at 11.0 µM,39%
same,growth inhibition,[11]; at 33.0 µM,59%
same,growth inhibition,[11]; at 100.0 µM,73% (active)
same,growth inhibition,[12]; at 1.2 µM,8%
same,growth inhibition,[12]; at 3.7 µM,19%
same,growth inhibition,[12]; at 11.0 µM,40%
same,growth inhibition,[12]; at 33.0 µM,60%
same,growth inhibition,[12]; at 100.0 µM,74% (active)
same,growth inhibition,[13]; [16],12%
same,growth inhibition,[13]; [17],71% (active)
same,growth inhibition,[13]; at 50.0 µM,59.5%
same,growth inhibition,[14]; at 1.2 µM,15%
same,growth inhibition,[14]; at 3.7 µM,43%
same,growth inhibition,[14]; at 11.0 µM,66%
same,growth inhibition,[14]; at 33.0 µM,76% (active)
same,growth inhibition,[14]; at 100.0 µM,74% (active)
O=C1C=CC(=O)c2c(O)c(Nc3ccc(OC(F)(F)F)cc3)c(Cl)c(O)c21,growth inhibition,[15]; at 1.2 µM,23%
same,growth inhibition,[15]; at 3.7 µM,22%
same,growth inhibition,[15]; at 11.0 µM,26%
same,growth inhibition,[15]; at 33.0 µM,50%
same,growth inhibition,[15]; at 100.0 µM,94% (active)
same,growth inhibition,[2]; at 1.2 µM,2%
same,growth inhibition,[2]; at 3.7 µM,8%
same,growth inhibition,[2]; at 11.0 µM,21%
same,growth inhibition,[2]; at 33.0 µM,70% (active)
same,growth inhibition,[2]; at 100.0 µM,93% (active)
same,growth inhibition,[3]; at 1.2 µM,9%
same,growth inhibition,[3]; at 3.7 µM,16%
same,growth inhibition,[3]; at 11.0 µM,16%
same,growth inhibition,[3]; at 33.0 µM,50%
same,growth inhibition,[3]; at 100.0 µM,94% (active)
same,growth inhibition,[4]; at 1.2 µM,-16%
same,growth inhibition,[4]; at 3.7 µM,-15%
same,growth inhibition,[4]; [16],4%
same,growth inhibition,[4]; at 11.0 µM,4%
same,growth inhibition,[4]; at 33.0 µM,67%
same,growth inhibition,[4]; [17],46%
same,growth inhibition,[4]; at 50.0 µM,42%
same,growth inhibition,[4]; at 100.0 µM,89% (active)
same,growth inhibition,[5]; at 1.2 µM,-7%
same,growth inhibition,[5]; at 3.7 µM,-3%
same,growth inhibition,[5]; [16],9%
same,growth inhibition,[5]; at 11.0 µM,8%
same,growth inhibition,[5]; at 33.0 µM,78% (active)
same,growth inhibition,[5]; [17],79% (active)
same,growth inhibition,[5]; at 50.0 µM,46.8%
